Records with an inconclusive call do not appear. The source made the active and inactive calls. The call rests on the fitted dose curve; in most records, active means well fitted activation curve with a large enough effect; inconclusive means small, poorly fitted or top-dose-only effect; inactive means flat fitted curve, though single readings scatter.
Molecular target: Lysosomal acid glucosylceramidase (Homo sapiens) (UniProt P04062)
Assay: qHTS Assay for Inhibitors and Activators of N370S glucocerebrosidase as a Potential Chaperone Treatment of Gaucher Disease: Purified Non-mutant Confirmation for Probe SAR
Details: purified GC, 4MU-beta-glucoside fluorescence, 40 min; series mostly up to 57.5 µM; activity change, negative = inhibition: at the top concentration
Source text: NIH Chemical Genomics Center [NCGC] NIH Molecular Libraries Probe Production Centers Network [MLPCN] MLPCN Grant: MH086442-01 Assay Submitter (PI): Wei Zheng Glucocerebrosidase (GC) catalyzes the hydrolysis of beta-glucocerebroside to glucose and ceramide in lysosomes. Mutations in the glucocerebrosidase gene result in Gaucher disease, an autosomal recessive lysosomal storage disorder. Many of the mutations encountered in patients with Gaucher disease are missense alterations that may cause misfolding, decreased stability and/or mistrafficking of this lysosomal protein. […] These inhibitors include iminosugar analogs and three non-iminosugar inhibitors identified from a previous HTS of 62,000 compounds with the wild type recombinant enzyme. However, the enhancement of enzyme activity by the chaperone action of an enzyme inhibitor must be balanced against the direct inhibition of the enzyme. An enzyme activator could also function as a chaperone by binding to the enzyme and helping to correct its misfolding and mistrafficking. While activators for GC have not yet been identified, they may have better therapeutic potential than inhibitors. Therefore the discovery and development of chemical activators may provide a new strategy for the chaperone therapy. We have optimized a new assay using N370S mutant GC derived from the spleen of a Gaucher patient. […] In addition, the MLPCN compound library has expanded, which increases the chance of finding new and better probes. This assay characterizes compound activity using purified wildtype enzyme instead of mutant enzyme from tissue homogenate. Compound activity differences may be due to the absence of endogenous cofactors found in tissue homogenate as well as inherent differences in enzyme stability and catalytic activity between the N370S and wildtype forms of the protein.
NCGC Assay Protocol Summary: This is a fluorogenic enzyme assay with 4-methylumbelliferyl-beta-D-glucopyranoside as the substrate and purified wildtype glucocerebrosidase as the enzyme preparation. Upon the hydrolysis of this fluorogenic substrate, the resulting product, […] which can be detected by a standard fluorescence plate reader. Data were normalized to the controls for basal activity (without enzyme) and 100% activity (with enzyme). The AC50 values were determined from concentration-response data modeled with the standard Hill equation. Assay buffer: 50 mM citric acid (titrated with potassium phosphate to pH 5.0), 100 mM potassium chloride, 10 mM sodium chloride, 1 mM magnesium chloride, 0.01% Tween-20. 1536-well assay protocol: (1) Add 2 ul/well of glucocerebrosidase enzyme solution (5 nM final) (2) Add 23 nL compounds in DMSO solution. The final titration was 0.5 nM to 58 uM. (3) Add 2 ul of substrate (1 mM final) (4) Incubate at 37C for 40 min. (5) Add 2 ul stop solution (1M NaOH and 1M Glycine mixture, pH 10) (6) Detect the assay plate in a ViewLux plate reader (PerkinElmer) with Ex=365 nm and Em=440nm. Keywords: Glucocerebrosidase, beta-glucosidase, Gaucher Disease, pharmacological chaperone, chaperone therapy, high throughput screening, glucocerebrosidase inhibitor, MLSMR, MLSCN, NIH Roadmap, qHTS and NCGC

Chain of Lysosomal acid glucosylceramidase (Homo sapiens) (P04062 whole entry, looked up): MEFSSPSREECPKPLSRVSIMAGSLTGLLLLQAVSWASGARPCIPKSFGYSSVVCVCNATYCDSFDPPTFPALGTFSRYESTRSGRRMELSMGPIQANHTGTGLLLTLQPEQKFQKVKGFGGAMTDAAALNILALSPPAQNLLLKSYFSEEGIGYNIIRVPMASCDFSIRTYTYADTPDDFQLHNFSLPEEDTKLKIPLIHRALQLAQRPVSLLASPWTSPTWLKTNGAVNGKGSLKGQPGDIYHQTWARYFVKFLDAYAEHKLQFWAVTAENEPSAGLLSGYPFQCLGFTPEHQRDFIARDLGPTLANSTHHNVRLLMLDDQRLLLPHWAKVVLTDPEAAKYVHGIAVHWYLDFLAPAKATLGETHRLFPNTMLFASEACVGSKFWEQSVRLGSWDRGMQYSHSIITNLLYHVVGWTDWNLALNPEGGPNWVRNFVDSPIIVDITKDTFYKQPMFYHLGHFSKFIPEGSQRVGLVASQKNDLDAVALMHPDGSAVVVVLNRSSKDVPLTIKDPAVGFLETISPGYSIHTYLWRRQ

Q: `Cc1cccc(NC(=O)c2cnn3c(C)cc(C)nc23)c1` was tested. Which Potency did it give?
A: Its Potency is 16.3 µM (active).

Q: `Cc1cc(C)n2ncc(C(=O)Nc3ccc4c(c3)OCCO4)c2n1` was tested. Which Potency did it give?
A: The Potency was 16.3 µM (active).

Q: Which Potency does the source give for `Cc1cc(C)n2ncc(C(=O)NCc3ccco3)c2n1` here?
A: The Potency was 23.1 µM (active).

Q: With `CC(=O)c1ccc(NC(=O)c2cnn3c(C)cc(C)nc23)cc1` as the molecule, how does the “activity change, negative = inhibition” value read?
A: The value was 20.5% (inactive).

Q: With `Cc1cc(C)n2ncc(C(=O)Nc3ccc(C(F)(F)F)cc3)c2n1` as the molecule, how does the Potency read?
A: Its Potency is 6.51 µM (active).

Q: Which “activity change, negative = inhibition” value does the source give for `CNC(=O)c1cnn2c(C)cc(C)nc12` here?
A: The value was -2.54% (inactive).

Q: With `Cc1cc(C)n2ncc(C(=O)NC(C)C)c2n1` as the molecule, how does the Potency read?
A: The Potency was 41.1 µM (active).

Q: `Cc1cc(C)n2ncc(C(=O)Nc3ccncc3)c2n1` was tested. Which “activity change, negative = inhibition” value did it give?
A: The value was 1.71% (inactive).

Q: For `Cc1ccc(NC(=O)c2cnn3c(C)cc(C)nc23)cc1`, which Potency is on record?
A: The Potency was 9.19 µM (active).

Q: How did the “activity change, negative = inhibition” value turn out when `COc1ccc(NC(=O)c2cnn3c(C)cc(C)nc23)cc1OC` was run?
A: Its value is 21.2% (inactive).

Q: With `COc1ccc(NC(=O)c2cnn3c(C)cc(C)nc23)cc1F` as the molecule, how does the Potency read?
A: Its Potency is 13 µM (active).

Q: With `CC(=O)Nc1ccccc1NC(=O)c1cnn2c(C)cc(C)nc12` as the molecule, how does the “activity change, negative = inhibition” value read?
A: The value was 13.3% (inactive).

Q: With `Cc1cc(C)n2ncc(C(=O)Nc3ccc(C)c(C)c3)c2n1` as the molecule, how does the Potency read?
A: Its Potency is 5.8 µM (active).

Q: For `Cc1cc(C)n2ncc(C(=O)Nc3ccc(S(C)(=O)=O)cc3)c2n1`, which “activity change, negative = inhibition” value is on record?
A: The value was 8.37% (inactive).

Q: Which Potency does the source give for `Cc1cc(C)n2ncc(C(=O)NCc3ccccc3)c2n1` here?
A: The Potency was 32.6 µM (active).

Q: For `Cc1cc(C)n2ncc(C(=O)Nc3ccccc3)c2n1`, which Potency is on record?
A: The Potency was 7.3 µM (active).

Q: How did the Potency turn out when `Cc1cc(C)n2ncc(C(=O)NC3CCC(C(C)(C)C)CC3)c2n1` (stereo unspecified) was run?
A: Its Potency is 13 µM (active).

Q: With `COc1ccc(NC(=O)c2cnn3c(C)cc(C)nc23)cc1` as the molecule, how does the Potency read?
A: The Potency was 16.3 µM (active).

Q: `Cc1cc(C)n2ncc(C(=O)Nc3ccccc3C)c2n1` was tested. Which Potency did it give?
A: The Potency was 13 µM (active).

Q: `Cc1cc(C)n2ncc(C(=O)NC3CCCCC3)c2n1` was tested. Which Potency did it give?
A: Its Potency is 11.6 µM (active).

Q: How did the Potency turn out when `Cc1cc(C)n2ncc(C(=O)Nc3ccc(Br)cc3)c2n1` was run?
A: The Potency was 16.3 µM (active).

Q: How did the “activity change, negative = inhibition” value turn out when `Cc1cc(C)n2ncc(C(=O)Nc3cccc(C#N)c3)c2n1` was run?
A: Its value is 5.68% [at 19 µM] (inactive).

Q: How did the Potency turn out when `Cc1cc(C)n2ncc(C(=O)Nc3ccc4c(c3)CCC4)c2n1` was run?
A: Its Potency is 10.3 µM (active).

Q: Which Potency does the source give for `O=C(Nc1ccccc1Sc1ccccc1)c1cnn2c1NC(=C1CC1)C=C2C(F)F` here?
A: Its Potency is 32.6 µM (active).

Q: For `C#Cc1ccc(NC(=O)c2cnn3c(C)cc(C)nc23)cc1`, which Potency is on record?
A: Its Potency is 5.17 µM (active).

Q: For `Cc1cc(C)n2ncc(C(=O)Nc3ccc4c(c3)OCO4)c2n1`, which Potency is on record?
A: The Potency was 10.3 µM (active).

Q: For `Cc1cc(C)n2ncc(C(=O)N3CCCC3)c2n1`, which “activity change, negative = inhibition” value is on record?
A: The value was 2.31% (inactive).

Q: How did the Potency turn out when `CCc1ccc(NC(=O)c2cnn3c(C)cc(C)nc23)cc1` was run?
A: Its Potency is 11.6 µM (active).

Q: How did the Potency turn out when `Cc1ccc(NC(=O)c2cnn3c(C)cc(C)nc23)c(C)c1` was run?
A: Its Potency is 20.6 µM (active).

Q: With `CC(=O)c1cccc(NC(=O)c2cnn3c(C)cc(C)nc23)c1` as the molecule, how does the Potency read?
A: Its Potency is 32.6 µM (active).

Q: With `COc1ccc(NC(=O)c2cnn3c(C)cc(C)nc23)cc1Cl` as the molecule, how does the Potency read?
A: The Potency was 20.6 µM (active).
